# Measured values as given in PubChem BioAssay (NCATS).
# Results filed as inconclusive are left out. A call without a number means that no potency is given here. A number with no mark means an inactive call. Active and inactive are the calls of the source. Calls follow the shape of the dose curve; as a rule, active = well fitted curve in the direction sought with a large enough effect; inconclusive = small, poorly fitted or top-dose-only effect, or another doubt; inactive = no such curve, though single readings can be large; an effect the other way counts as inactive or inconclusive.
# Assays:
# [1] = P-glycoprotein substrates identified in KB-3-1 adenocarcinoma cell line, qHTS therapeutic library screen (AID 1346986); also: nearly all actives have a fitted effect of over 60% in size
# Outline: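 KB-3-1 parental and colchicine-selected P-gp-overexpressing KB-8-5-11 cells (colchicine omitted during assay), 500 cells/well, dosed in dose-response for 72 h at 37 °C; CellTiter-Glo luminescence. Cytotoxic: curve class -1.1 to -2.4, max response >50%, AC50 < 10 uM.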
# [2] = P-glycoprotein substrates identified in KB-8-5-11 adenocarcinoma cell line, qHTS therapeutic library screen (AID 1346987); also: nearly all actives have a fitted effect of over 65% in size; as to activity change, negative = cytotoxicity: series mostly up to about 44 µM
# Outline: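 Steps: plate 500 KB-8-5-11 cells/well in DMEM + 10% FCS (colchicine removed); pin compounds in dose-response; incubate 72 h, 37 degree C, 5% CO2; add CellTiter-Glo, 5 min; read luminescence.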
smiles,measurement,setting,value
CC(=O)NCCCCn1c2c(c3ccccc31)C(=O)NCC2,Potency,[1],inactive
same,Potency,[2],inactive
C[C@H]1CC[C@@]2(OC1)O[C@H]1CC3C4CC=C5C[C@H](O)C[C@@H](O[C@@H]6O[C@@H](C)[C@H](O)[C@@H](O)[C@H]6O[C@@H]6O[C@@H](C)[C@H](O)[C@@H](O)[C@H]6O)[C@]5(C)C4CC[C@]3(C)[C@H]1[C@@H]2C (stereo partly specified),Potency,[1],inactive
same,Potency,[2],inactive
N#CC1C(=O)Nc2scc(-c3ccc(-c4ccccc4O)cc3)c2C1=O (stereo unspecified),Potency,[1],inactive
same,Potency,[2],inactive
CCCn1cnc2c(NCc3ccccc3)nc(N[C@H](CC)CO)nc21,Potency,[1],inactive
same,Potency,[2],inactive
COc1cc(/C=C/C(=O)OC2CC(C)=C(C(=O)O)/C2=C/CO[C@@H]2O[C@H](CO)[C@@H](O)[C@H](O)[C@H]2O)ccc1O (stereo partly specified),Potency,[1],inactive
same,Potency,[2],inactive
COc1ccc(C)c2sc(NC(=O)c3ccncc3)nc12,Potency,[1],inactive
same,Potency,[2],inactive
COC(=O)C1=COC(OC2OC(CO)C(O)C(O)C2O)C2C1CC(OC(=O)C(O)CC(=O)O)C2C (stereo unspecified),Potency,[1],inactive
same,Potency,[2],inactive
CC(=O)O[C@H](C[C@@H](C)[C@H]1C(=O)[C@H](O)[C@@]2(C)[C@@H]3CCC4C(C)(C)[C@@H](O[C@@H]5OC[C@H](O)[C@H](O)[C@H]5O)CC[C@@]45C[C@@]35CC[C@]12C)[C@@H]1OC1(C)C (stereo partly specified),Potency,[1],inactive
same,Potency,[2],inactive
CC(=O)OC1C=C(C(=O)O)C2(CO)CCC(C)C(C)(CCc3ccoc3)C2C1 (stereo unspecified),Potency,[1],inactive
same,Potency,[2],inactive
CCOc1nc2cccc(C(=O)O)c2n1Cc1ccc(-c2ccccc2-c2noc(=O)[nH]2)cc1,Potency,[1],inactive
same,Potency,[2],inactive
CC1CCC2C(C)(C)C(O)CCC2(C)C12Cc1c(O)cc3c(c1O2)C(N)=NC3 (stereo unspecified),Potency,[1],inactive
same,Potency,[2],inactive
C[C@@H]1O[C@@H](O[C@H]2[C@H](OC(=O)[C@]34CCC(C)(C)C[C@H]3C3=CCC5[C@@]6(C)C[C@H](O)[C@H](O[C@@H]7O[C@H](CO)[C@@H](O[C@@H]8O[C@H](CO)[C@@H](O)[C@H](O)[C@H]8O)[C@H](O)[C@H]7O)[C@@](C)(CO)C6[C@H](O)C[C@@]5(C)[C@]3(C)C[C@H]4O)OC[C@H](O)[C@@H]2O)[C@H](O)[C@H](O)[C@H]1O[C@@H]1OC[C@@H](O)[C@H](O[C@@H]2OC[C@](O)(CO)[C@H]2O)[C@H]1O (stereo partly specified),outcome,[1],inactive [at 9.29 µM]
same,outcome,[2],inactive [at 9.29 µM]
Cc1cc(O)cc(Oc2cc(C)c(C(=O)O)c(O)c2)c1,Potency,[1],inactive
same,Potency,[2],inactive
CC1=C2C=C(CO)C(CO)CCC2(C)CCC1=O (stereo unspecified),Potency,[1],inactive
same,Potency,[2],inactive
CC(=O)C1CCC2(C)C3=C(CCC12C)C1(C)CCC(=O)C(C)(C)C1CC3 (stereo unspecified),Potency,[1],inactive
same,Potency,[2],inactive
CC(C)c1ccc(CC(=O)N2CCC[C@@H](c3cccc(OC(C)(C)C(=O)O)c3)C2)cc1,Potency,[1],inactive
same,Potency,[2],inactive
CC1CCC2(C(=O)OC3OC(CO)C(O)C(O)C3O)CCC3(C(=O)O)C(=CCC4C5(C)CCC(OC6OC(C)C(O)C(O)C6O)C(C)(C)C5CCC43C)C2C1C (stereo unspecified),Potency,[1],inactive
same,Potency,[2],inactive
CC1=CC(=O)CC(C)(C)C1(O)CCC(C)O (stereo unspecified),Potency,[1],inactive
same,Potency,[2],inactive
O=c1c2ccccc2nc2n1CCC2O (stereo unspecified),Potency,[1],inactive
same,Potency,[2],inactive
CN1C(=O)c2ccccc2-n2c(nc3ccccc3c2=O)/C1=C/c1ccccc1,Potency,[1],inactive
same,Potency,[2],inactive
O=C(/C=C/c1ccccc1)OCC1=CC[C@@H]2C(C(=O)O)=CO[C@@H](O[C@@H]3O[C@H](CO)[C@@H](O)[C@H](O)[C@H]3O)[C@H]12,Potency,[1],inactive
same,Potency,[2],inactive
CC1(C)CC2C(C1)C1(C)CCC13OC3(CO)C2O (stereo unspecified),Potency,[1],inactive
same,Potency,[2],inactive
COc1c(OC2OC(CO)C(O)C(O)C2O)ccc(O)c1C(=O)OCc1ccccc1O[C@@H]1O[C@H](CO)[C@@H](O)[C@H](O)[C@H]1O (stereo partly specified),Potency,[1],inactive
same,Potency,[2],inactive
CC(C)NC[C@H](O)COc1ccc(CCOCC2CC2)cc1,Potency,[1],inactive
same,Potency,[2],inactive
Cc1c(-c2ccnn2C)cc(C(=O)NCc2ccc(S(C)(=O)=O)cn2)c(=O)n1-c1cccc(C(F)(F)F)c1,Potency,[1],inactive
same,Potency,[2],inactive
C/C(=C\CCC(C(=O)O)C1CCC2(C)C3=C(CCC12C)C1(C)CCC(=O)C(C)(C)C1CC3)C(=O)O (stereo unspecified),Potency,[1],inactive
same,Potency,[2],inactive
C=C1CC2[C@]3(C)C(=C(O)C(=O)[C@@]2(C)[C@]2(C(=O)OC)C(=O)C(C)OC(=O)[C@@]12C)C(C)(C)C(=O)CC3O (stereo partly specified),Potency,[1],inactive
same,Potency,[2],inactive
CCC(C)C(=O)O[C@@H]1[C@@H](O)[C@@H](O[C@H]2O[C@H](CO)[C@@H](O)[C@H](O)[C@H]2O)O[C@H](CO)[C@H]1O (stereo partly specified),Potency,[1],inactive
same,Potency,[2],inactive
CC1(C)O[C@@]2(C)CC[C@@H]1C[C@@H]2OC1OC(CO)C(O)C(O)C1O (stereo partly specified),Potency,[1],inactive
same,Potency,[2],inactive
C[C@@H]1O[C@@H](O[C@@H]2[C@@H](O)[C@@H](O)[C@H](O[C@@H]3[C@@H](O)[C@@H](O[C@]4(CO)O[C@H](CO)[C@@H](O)[C@@H]4OC(=O)/C=C/c4ccc(O)cc4)O[C@H](CO)[C@H]3OC(=O)/C=C/c3ccc(O)cc3)O[C@H]2C)[C@H](O)[C@H](O)[C@H]1O,outcome,[1],inactive [at 9.29 µM]
same,outcome,[2],inactive [at 9.29 µM]
CC1(CO)CC[C@]2(C(=O)O[C@@H]3O[C@H](CO)[C@@H](O)[C@H](O)[C@H]3O)CC[C@]3(C)C(=CCC4[C@@]5(C)CC[C@H](O[C@@H]6O[C@H](C(=O)O)[C@@H](O)[C@H](O)[C@H]6O)C(C)(C)C5CC[C@]43C)C2C1 (stereo partly specified),outcome,[1],inactive [at 9.29 µM]
same,"activity change, negative = cytotoxicity",[2],7.12% [at 9.29 µM]
C[C@H]1[C@H](C)CC[C@]2(C(=O)O)CC[C@]3(C)C(=CC[C@@H]4[C@@]5(C)C[C@@H](O)[C@H](O)[C@@](C)(CO)[C@@H]5CC[C@]43C)[C@H]12,Potency,[1],inactive
same,Potency,[2],inactive
C[C@H]1C[C@H]2[C@@H]3CCC4=CC(=O)C=C[C@]4(C)[C@@]3(F)[C@@H](O)C[C@]2(C)[C@@]1(O)C(=O)COP(=O)(O)O,Potency,[1],inactive
same,Potency,[2],inactive
CC1=CCC2C(C)(CO)CCCC2(CO)C1CO (stereo unspecified),Potency,[1],inactive
same,Potency,[2],inactive
COC(=O)C1=COC(O[C@@H]2O[C@H](CO)[C@@H](O)[C@H](O)[C@H]2O)/C(=C\COC(=O)c2ccc(OC3OC(CO)C(O)C(O)C3O)c(OC)c2)C1CC(=O)OCCc1ccc(O)cc1 (stereo partly specified),outcome,[1],inactive [at 9.29 µM]
same,outcome,[2],inactive [at 9.29 µM]
COc1cc(C(O)C(CO)Oc2ccc(CCCO[C@@H]3O[C@@H](C)[C@H](O)[C@@H](O)[C@H]3O)cc2OC)ccc1O (stereo partly specified),Potency,[1],inactive
same,Potency,[2],inactive
CCn1c2ccccc2c2cc(CNC)ccc21,Potency,[1],inactive
same,Potency,[2],inactive
C[C@@H]1O[C@@H](O[C@H]2[C@H](O[C@H]3CC[C@@]4(C)C(CC[C@]5(C)C4CC=C4[C@@H]6CC(C)(C)CC[C@]6(C(=O)O)CC[C@]45C)[C@]3(C)CO)OC[C@H](O)[C@@H]2O)[C@H](O)[C@H](O[C@@H]2OC[C@@H](O)[C@H](O)[C@H]2O)[C@H]1O (stereo partly specified),outcome,[1],inactive [at 9.29 µM]
same,"activity change, negative = cytotoxicity",[2],-3.86% [at 9.29 µM]
O=C(NCC(=O)N1CC[C@H](NC2CCC(O)(c3ccc(-c4ncccn4)cn3)CC2)C1)c1cccc(C(F)(F)F)c1 (stereo partly specified),Potency,[1],inactive
same,Potency,[2],inactive
C[C@@H]1CC[C@]2(C(=O)O)CC[C@]3(C)C(=CCC4[C@]5(C)C(CC[C@]43C)C(C)(C)[C@@H](O)[C@H](O)[C@@H]5O)C2[C@]1(C)O (stereo partly specified),Potency,[1],inactive
same,Potency,[2],inactive
CC1=C2C(=O)O[C@@H](c3ccoc3)[C@]2(C)CCC1,Potency,[1],inactive
same,Potency,[2],inactive
CC(=O)[C@@H]1CC[C@]2(C(=O)O)CC[C@]3(C)C(CCC4[C@@]5(C)CC[C@H](O)C(C)(C)C5CC[C@]43C)C12 (stereo partly specified),Potency,[1],inactive
same,Potency,[2],inactive
NCCOCCOCCNC(=O)Cc1ccc(Nc2nc(NCc3ccc(F)cc3)nc(NCC3CCCCC3)n2)cc1,Potency,[1],inactive
same,Potency,[2],inactive
Cc1cc(N2CCCCC2)nc2ccccc12,Potency,[1],inactive
same,Potency,[2],inactive
CCCCS(=O)(=O)Nc1ncnc(OCCOc2ncc(Br)cn2)c1-c1ccc(Br)cc1,Potency,[1],inactive
same,Potency,[2],inactive
O=C(OCc1cccc(O)c1O[C@@H]1O[C@H](CO)[C@@H](O)[C@H](O)[C@H]1O)C1(O)C(=O)C2C=CC1C1C=CC(=O)C(O)(C(=O)OCc3cccc(O)c3O[C@@H]3O[C@H](CO)[C@@H](O)[C@H](O)[C@H]3O)C21 (stereo partly specified),outcome,[1],inactive [at 9.29 µM]
same,outcome,[2],inactive [at 9.29 µM]
NC1CCC(N[C@@H]2C[C@H]2c2ccccc2)CC1 (stereo partly specified),Potency,[1],inactive
same,Potency,[2],inactive
COc1c(C)c2c(c(O)c1C/C=C(\C)CC/C=C(\C)CCC(=O)O)C(=O)OC2,Potency,[1],inactive
same,Potency,[2],inactive
CC(=O)NC(C(=O)OC1CCC(C)(C)C2CC=C3C(=O)OCC3(O)C12C)C(C)C (stereo unspecified),Potency,[1],inactive
same,Potency,[2],inactive
C[C@@H]1O[C@@H](OC[C@H]2O[C@@H](OCCc3ccccc3)[C@H](O)[C@@H](O)[C@@H]2O)[C@H](O)[C@H](O)[C@H]1O,Potency,[1],inactive
same,Potency,[2],inactive
COC(=O)CC1(O)C(=O)Nc2ccccc21 (stereo unspecified),Potency,[1],inactive
same,Potency,[2],inactive
CC1=CC(=O)CC(C)(CO[C@@H]2O[C@H](CO)[C@@H](O)[C@H](O)[C@H]2O)C1(O)/C=C/C(C)=C/C(=O)O (stereo partly specified),Potency,[1],inactive
same,Potency,[2],inactive
CC(=O)O[C@@H]1C[C@]2(C)[C@@]3(CCC4[C@@]5(C)CC[C@H](O[C@@H]6O[C@H](C(=O)O)[C@@H](O)[C@H](O[C@@H]7O[C@H](CO)[C@H](O)[C@H](O)[C@H]7O[C@@H]7O[C@@H](C)[C@H](O)[C@@H](O)[C@H]7O[C@@H]7OC[C@](O)(CO)[C@H]7O)[C@H]6O[C@@H]6O[C@H](CO)[C@H](O)[C@H](O)[C@H]6O)C(C)(C)C5CC[C@]42C)O[C@@H](O)[C@]12C3CC(C)(C)[C@@H](OC(=O)/C=C/c1ccc(O)c(O)c1)[C@@H]2OC(=O)/C=C/c1ccccc1 (stereo partly specified),outcome,[1],inactive [at 9.29 µM]
same,outcome,[2],inactive [at 9.29 µM]
